How the values were obtained:
Test in all cases: log2 ratio of Biotin-Ahx-Ub-VS probe labelling (fragment/DMSO); higher = less target engagement (more negative = stronger competition), active = hit call of the paper (q ≤ 0.05, log2 ratio ≤ -1)
Settings in all cases: compound concentration: 200 uM; treatment time: 3 h
[1] = target: T1, USP19 (UniProt O94966)
T1 sequence (whole entry): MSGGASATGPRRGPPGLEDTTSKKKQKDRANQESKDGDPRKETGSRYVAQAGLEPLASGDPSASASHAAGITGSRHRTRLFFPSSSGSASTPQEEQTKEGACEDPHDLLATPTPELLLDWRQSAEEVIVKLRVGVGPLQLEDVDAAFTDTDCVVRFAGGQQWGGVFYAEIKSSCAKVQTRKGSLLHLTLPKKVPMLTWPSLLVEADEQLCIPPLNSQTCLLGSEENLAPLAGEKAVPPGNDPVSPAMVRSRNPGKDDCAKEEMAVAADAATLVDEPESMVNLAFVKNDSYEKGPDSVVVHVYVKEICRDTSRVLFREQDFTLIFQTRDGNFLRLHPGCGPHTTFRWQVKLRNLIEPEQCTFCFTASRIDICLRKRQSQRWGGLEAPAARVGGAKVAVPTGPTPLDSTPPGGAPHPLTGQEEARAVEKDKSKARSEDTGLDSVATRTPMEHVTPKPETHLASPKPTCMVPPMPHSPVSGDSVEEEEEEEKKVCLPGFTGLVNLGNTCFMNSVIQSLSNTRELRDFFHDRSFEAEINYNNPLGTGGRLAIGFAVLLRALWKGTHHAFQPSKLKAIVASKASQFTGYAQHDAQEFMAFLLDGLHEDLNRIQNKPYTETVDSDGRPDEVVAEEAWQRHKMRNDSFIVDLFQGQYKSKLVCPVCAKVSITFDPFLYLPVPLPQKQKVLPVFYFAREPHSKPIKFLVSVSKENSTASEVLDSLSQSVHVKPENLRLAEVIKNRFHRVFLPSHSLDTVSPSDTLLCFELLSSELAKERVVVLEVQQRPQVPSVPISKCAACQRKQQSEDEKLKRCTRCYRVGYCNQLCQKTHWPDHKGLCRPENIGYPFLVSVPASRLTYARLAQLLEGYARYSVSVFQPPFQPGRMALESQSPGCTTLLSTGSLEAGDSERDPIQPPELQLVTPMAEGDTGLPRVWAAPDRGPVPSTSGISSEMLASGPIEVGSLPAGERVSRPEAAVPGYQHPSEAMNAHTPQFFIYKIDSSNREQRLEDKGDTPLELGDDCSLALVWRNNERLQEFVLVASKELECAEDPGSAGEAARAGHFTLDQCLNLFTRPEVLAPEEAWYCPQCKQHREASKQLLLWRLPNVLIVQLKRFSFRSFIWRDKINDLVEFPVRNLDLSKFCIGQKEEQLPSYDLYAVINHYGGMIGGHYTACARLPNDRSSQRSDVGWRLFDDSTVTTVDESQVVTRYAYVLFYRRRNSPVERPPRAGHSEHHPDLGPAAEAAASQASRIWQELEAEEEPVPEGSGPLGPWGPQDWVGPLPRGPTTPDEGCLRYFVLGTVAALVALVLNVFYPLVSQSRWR
How it was run: (§1)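 Labelling with Biotin-Ahx-Ub-VS (0.5 µM final, 1 h) followed a 3 h triplicate treatment of HEK293T lysate (495 µg per sample, Tris/CHAPS/IGEPAL buffer with protease inhibitors) with fragment at 200 µM or vehicle. Labelled DUBs were NeutrAvidin-enriched, digested with LysC and trypsin, and run by diaPASEF LC-MS/MS. The values, average log2 fragment/vehicle ratios by unpaired t-test, come from global-median-normalised Spectronaut label-free quantities. Proteins with ≥2 unique peptides were used.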

[2] = target: USP24 (UniProt Q9UPU5)
Chain of USP24 (Q9UPU5 whole entry): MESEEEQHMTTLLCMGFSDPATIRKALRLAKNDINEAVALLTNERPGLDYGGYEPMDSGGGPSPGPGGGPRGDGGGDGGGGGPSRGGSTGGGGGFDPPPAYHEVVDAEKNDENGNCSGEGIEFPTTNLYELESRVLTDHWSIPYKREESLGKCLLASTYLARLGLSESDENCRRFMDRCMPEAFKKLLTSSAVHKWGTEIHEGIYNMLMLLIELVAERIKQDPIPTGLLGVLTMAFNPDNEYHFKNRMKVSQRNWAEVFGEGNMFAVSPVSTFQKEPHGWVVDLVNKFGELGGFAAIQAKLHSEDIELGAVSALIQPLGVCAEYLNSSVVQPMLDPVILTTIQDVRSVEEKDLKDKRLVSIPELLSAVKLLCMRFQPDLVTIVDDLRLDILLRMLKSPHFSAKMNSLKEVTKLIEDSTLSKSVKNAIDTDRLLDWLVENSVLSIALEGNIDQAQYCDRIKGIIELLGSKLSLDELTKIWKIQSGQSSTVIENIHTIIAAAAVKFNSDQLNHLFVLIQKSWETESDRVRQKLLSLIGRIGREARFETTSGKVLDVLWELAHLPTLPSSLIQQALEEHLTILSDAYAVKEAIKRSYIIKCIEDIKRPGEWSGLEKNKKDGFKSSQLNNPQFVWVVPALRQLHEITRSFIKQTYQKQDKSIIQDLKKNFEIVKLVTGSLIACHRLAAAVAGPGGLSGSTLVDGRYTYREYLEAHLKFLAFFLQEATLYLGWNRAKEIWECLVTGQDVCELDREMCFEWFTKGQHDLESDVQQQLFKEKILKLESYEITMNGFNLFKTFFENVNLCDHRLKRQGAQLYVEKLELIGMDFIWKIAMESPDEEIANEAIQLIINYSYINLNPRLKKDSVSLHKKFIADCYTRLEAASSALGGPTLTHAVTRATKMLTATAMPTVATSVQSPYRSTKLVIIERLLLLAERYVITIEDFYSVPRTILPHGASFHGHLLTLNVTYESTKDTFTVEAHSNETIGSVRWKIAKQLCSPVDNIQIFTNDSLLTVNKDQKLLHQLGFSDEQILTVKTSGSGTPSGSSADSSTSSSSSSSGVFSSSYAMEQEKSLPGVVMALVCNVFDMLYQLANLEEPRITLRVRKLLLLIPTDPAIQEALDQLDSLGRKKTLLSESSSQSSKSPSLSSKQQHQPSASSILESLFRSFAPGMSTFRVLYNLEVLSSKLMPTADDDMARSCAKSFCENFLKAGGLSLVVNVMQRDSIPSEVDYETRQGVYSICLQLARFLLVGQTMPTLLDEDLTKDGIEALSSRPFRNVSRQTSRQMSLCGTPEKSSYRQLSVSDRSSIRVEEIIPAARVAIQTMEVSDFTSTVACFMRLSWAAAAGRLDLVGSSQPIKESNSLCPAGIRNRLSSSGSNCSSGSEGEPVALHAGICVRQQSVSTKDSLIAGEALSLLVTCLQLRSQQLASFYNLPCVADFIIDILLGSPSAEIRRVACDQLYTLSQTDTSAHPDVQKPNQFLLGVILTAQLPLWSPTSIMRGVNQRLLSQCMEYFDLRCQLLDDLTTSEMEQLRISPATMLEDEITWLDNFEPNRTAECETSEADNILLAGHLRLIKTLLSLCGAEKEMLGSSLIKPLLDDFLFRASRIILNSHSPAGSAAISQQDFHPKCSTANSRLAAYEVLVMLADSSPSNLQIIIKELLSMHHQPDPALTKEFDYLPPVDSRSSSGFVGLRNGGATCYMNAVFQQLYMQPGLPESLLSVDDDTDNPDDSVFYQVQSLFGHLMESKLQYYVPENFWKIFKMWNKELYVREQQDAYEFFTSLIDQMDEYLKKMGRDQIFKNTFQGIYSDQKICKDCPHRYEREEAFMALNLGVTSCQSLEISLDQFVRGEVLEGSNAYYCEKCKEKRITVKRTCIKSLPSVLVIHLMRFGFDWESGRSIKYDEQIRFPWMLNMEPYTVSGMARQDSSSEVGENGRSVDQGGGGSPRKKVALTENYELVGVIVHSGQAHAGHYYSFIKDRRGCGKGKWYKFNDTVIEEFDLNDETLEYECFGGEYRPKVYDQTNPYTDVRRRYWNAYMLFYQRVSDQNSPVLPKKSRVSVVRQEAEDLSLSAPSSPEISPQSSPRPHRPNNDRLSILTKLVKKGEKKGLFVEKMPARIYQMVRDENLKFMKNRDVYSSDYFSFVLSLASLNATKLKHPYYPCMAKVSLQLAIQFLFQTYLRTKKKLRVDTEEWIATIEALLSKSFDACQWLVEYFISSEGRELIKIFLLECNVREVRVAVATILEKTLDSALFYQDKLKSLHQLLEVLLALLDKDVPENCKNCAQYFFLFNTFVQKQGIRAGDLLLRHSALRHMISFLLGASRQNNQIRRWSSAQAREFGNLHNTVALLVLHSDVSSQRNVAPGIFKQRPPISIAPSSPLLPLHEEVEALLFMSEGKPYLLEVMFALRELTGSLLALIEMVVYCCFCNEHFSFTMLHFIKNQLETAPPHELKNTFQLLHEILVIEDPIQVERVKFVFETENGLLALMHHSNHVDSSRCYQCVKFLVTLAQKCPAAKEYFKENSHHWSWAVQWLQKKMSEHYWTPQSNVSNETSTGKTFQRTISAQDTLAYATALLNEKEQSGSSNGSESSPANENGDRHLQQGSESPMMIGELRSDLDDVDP
How it was run: as §1

[3] = target: T2, USP25 (UniProt Q9UHP3)
T2 sequence (whole entry): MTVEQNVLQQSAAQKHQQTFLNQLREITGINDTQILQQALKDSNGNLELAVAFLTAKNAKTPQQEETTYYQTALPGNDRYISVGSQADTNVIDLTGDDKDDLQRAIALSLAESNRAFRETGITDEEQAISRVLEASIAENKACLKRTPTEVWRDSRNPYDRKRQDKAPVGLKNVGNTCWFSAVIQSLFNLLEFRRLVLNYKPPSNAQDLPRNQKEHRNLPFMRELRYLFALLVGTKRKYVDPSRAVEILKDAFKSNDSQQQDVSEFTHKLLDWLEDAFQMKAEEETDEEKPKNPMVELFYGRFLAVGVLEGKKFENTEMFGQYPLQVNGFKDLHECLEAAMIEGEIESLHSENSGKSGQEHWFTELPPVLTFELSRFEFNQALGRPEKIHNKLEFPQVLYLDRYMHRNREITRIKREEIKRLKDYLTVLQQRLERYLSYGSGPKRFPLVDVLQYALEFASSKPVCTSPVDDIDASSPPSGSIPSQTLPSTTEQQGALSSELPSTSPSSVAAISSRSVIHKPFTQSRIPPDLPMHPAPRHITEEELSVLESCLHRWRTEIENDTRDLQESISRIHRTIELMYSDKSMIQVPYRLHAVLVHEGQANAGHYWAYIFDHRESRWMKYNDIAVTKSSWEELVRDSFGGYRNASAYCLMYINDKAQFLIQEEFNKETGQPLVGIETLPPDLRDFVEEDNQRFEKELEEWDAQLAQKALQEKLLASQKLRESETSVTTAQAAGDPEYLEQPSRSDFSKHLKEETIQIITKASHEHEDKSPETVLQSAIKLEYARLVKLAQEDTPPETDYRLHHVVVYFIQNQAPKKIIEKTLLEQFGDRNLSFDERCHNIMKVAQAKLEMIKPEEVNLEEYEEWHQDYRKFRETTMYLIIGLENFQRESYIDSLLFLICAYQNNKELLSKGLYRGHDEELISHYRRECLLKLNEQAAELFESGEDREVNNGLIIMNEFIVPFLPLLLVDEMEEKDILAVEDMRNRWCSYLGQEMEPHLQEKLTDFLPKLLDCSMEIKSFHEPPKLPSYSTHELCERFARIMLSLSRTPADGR
How it was run: as §1

[4] = target: T3, USP28 (UniProt Q96RU2)
T3 sequence (whole entry): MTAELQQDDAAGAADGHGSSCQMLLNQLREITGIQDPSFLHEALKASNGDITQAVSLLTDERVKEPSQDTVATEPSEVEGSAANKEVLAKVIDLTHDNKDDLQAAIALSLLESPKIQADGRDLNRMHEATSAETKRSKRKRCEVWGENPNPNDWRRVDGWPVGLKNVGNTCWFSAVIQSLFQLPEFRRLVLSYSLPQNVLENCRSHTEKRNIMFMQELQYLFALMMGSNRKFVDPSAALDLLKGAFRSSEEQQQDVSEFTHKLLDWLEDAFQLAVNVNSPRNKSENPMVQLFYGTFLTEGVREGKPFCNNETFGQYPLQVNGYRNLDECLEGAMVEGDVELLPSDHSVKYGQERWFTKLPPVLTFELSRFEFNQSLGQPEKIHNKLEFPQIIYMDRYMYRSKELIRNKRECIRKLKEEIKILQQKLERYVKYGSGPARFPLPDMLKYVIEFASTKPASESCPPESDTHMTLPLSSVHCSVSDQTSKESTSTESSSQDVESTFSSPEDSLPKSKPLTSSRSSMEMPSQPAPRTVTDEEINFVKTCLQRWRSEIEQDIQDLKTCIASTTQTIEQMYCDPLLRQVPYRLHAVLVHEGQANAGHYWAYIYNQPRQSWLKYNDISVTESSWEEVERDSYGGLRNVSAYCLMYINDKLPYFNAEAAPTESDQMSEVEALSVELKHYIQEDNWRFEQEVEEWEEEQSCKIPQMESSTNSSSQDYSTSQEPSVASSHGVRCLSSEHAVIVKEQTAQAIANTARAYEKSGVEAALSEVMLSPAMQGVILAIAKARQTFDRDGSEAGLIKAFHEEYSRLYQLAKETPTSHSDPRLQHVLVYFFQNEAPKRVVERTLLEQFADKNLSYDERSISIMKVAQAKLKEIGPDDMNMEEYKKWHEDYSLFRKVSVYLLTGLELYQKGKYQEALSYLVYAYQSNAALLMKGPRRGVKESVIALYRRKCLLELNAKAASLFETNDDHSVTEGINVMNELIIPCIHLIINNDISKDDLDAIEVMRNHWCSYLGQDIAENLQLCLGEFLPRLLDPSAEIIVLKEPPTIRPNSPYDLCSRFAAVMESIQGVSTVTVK
How it was run: as §1

Measured: log2 ratio of Biotin-Ahx-Ub-VS probe labelling

O=C(CCl)NCc1noc(C2CC2)n1
inactive: [1] 0.0297 | [2] -0.225 | [3] -0.329 | [4] -0.393

Reference: the supplement of paper PMC11732987, “Enantioselective OTUD7B fragment discovery through chemoproteomics screening and high-throughput optimisation” (Communications Chemistry, 2025)
